The values below come from PubChem BioAssay.

“And” between values parts separate entries of the source, which are not always exact repeats. Equal values may be shown once. A number with no mark means an inactive call.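 Rule for the calls, unless noted: active = differentiation response of at least 50%, scaled between solvent and reference control, from cells with both markers; inactive = the rest.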

Chain of ATP-binding cassette sub-family B member 6 (Homo sapiens) (Q9NP58 whole entry, looked up): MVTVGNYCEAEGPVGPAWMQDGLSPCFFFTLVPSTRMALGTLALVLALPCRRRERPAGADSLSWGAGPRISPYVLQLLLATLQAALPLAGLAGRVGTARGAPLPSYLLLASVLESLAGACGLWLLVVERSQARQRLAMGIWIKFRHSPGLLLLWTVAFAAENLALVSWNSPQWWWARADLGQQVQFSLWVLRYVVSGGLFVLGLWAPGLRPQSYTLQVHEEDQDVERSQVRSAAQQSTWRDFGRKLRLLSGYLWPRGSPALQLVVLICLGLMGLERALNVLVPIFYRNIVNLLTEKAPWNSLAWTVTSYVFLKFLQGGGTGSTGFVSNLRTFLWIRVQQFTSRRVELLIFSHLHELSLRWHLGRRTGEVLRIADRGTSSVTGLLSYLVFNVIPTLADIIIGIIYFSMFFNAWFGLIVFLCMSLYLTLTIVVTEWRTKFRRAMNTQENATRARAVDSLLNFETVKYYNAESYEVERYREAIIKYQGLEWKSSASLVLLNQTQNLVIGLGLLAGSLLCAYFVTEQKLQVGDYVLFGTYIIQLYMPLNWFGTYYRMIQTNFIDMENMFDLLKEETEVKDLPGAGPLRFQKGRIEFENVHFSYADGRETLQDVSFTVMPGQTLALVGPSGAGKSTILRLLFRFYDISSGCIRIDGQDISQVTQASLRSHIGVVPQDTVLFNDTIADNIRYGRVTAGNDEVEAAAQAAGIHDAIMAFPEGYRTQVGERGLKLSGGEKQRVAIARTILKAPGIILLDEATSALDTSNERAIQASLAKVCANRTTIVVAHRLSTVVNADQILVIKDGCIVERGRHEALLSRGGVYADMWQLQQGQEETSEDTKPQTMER

The first assay has as its target ATP-binding cassette sub-family B member 6 (Homo sapiens) (UniProt Q9NP58). Description: ABCB6 transporter inhibitors, pilot screen, K562-ABCB6 cells, flow cytometry, validation set (AID 588550;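 active = inhibition above the screen-wide mean plus 3 SD, about 51%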;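 note: 0% = DMSO wells and 100% = benzethonium chloride 70 µM positive control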). Conditions: K562-ABCB6 porphyrin accumulation, 1 h, at 10 µM, active compounds read high.
As usually defined, the inhibition is the drop in the measured response relative to a control, in per cent. `Nc1ccc2nc(Cc3ccccc3)[nH]c2c1`: the inhibition was 3%. Still for that read-out and setting: to `COc1ccc2c(c1)[N+](C)(C)C(C)(C)C=C2C` belongs 5%.

Turning to `COc1ccc(CCN(C)Cc2nc(Cc3ccc(OC)c(OC)c3)no2)cc1OC`, the inhibition is 1%. For the compound `N=c1c[n+](N2CCOCC2)[n-]o1`, the inhibition is 9%. Still for that read-out and setting: under `CCCc1cc(=O)[nH]c(=S)[nH]1` stands -3%; under `COC(=O)c1ccccc1NC(=O)c1ccc(COc2ccc3c(c2)CCC3)cc1`, -3%; under `CC1(C)Cc2ccccc2-c2nc(-c3ccccc3)oc(=O)c21`, 7%.

Regarding `Cc1cc(=O)oc2c(CN(C)Cc3ccccc3)c(O)ccc12`, the inhibition was 10%. In the case of `CC1=NN(c2ccccc2)C(=O)C1`, the inhibition is -1%.

Take `CCOc1ccc2ccccc2c1C(=O)N[C@@H]1C(=O)N2[C@@H]1SC(C)(C)[C@@H]2C(=O)O`: the inhibition is 8%. On the same count and under the same terms, to `O=C1CC2(CCCC2)CC(=O)N1CCCCN1CCN(c2ncccn2)CC1` belongs 9%; to `Cc1ccc(C2=NOC(=O)/C2=C\C=C\c2ccccc2)cc1`, -16%; to `COc1ccc2c3c([nH]c2c1)C1(NCC3)C(=O)Nc2ccccc21` (stereo not given), -6%.

In the case of `CC1(C)S[C@@H]2[C@H](NC(=O)Cc3ccccc3)C(=O)N2[C@H]1C(=O)O`, the inhibition was 10%. As to `COc1cc2cc(C(=O)O)[nH]c2c(OC)c1OC`, the inhibition is -4%. Turning to `Clc1cc(-c2ccc(/C=N/n3cnnc3)o2)ccc1Br`, the inhibition was -9%.

System in a further assay: not listed separately
Description: promoters of myeloid differentiation in arrested cells, primary screen, cell-based, GFP/MAC1 double positive, flow cytometry, validation set (AID 588685).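 Note: compound exposure lasts four days before antibody staining and flow analysis; 0% = DMSO wells and 100% = 5 µM fulvestrant positive control.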 The conditions noted are these: ER-HoxA9 marrow cells, active compounds read high, normalized: vehicle 0, fulvestrant 100.
`S=C(NCCOCCOCCNC(=S)Nc1ccccc1)Nc1ccccc1`: the differentiation response was 5.6%. In the case of `Cc1ccc(CN2CCN(Cc3cn[nH]c3C3CCCCC3)CC2CCO)cc1` (stereo not given), the differentiation response was -5.97%. In the case of `OCCC1CN(Cc2ccccc2-c2ccco2)CCN1C1CCCC1` (stereo not given), the differentiation response was -3.02%. Consider `COc1ccc2oc(-c3ccco3)cc(=O)c2c1`, for which the differentiation response was -3.4%.

Take `Nc1nc2c(nc(SCc3ccccc3Br)n2C2OC(CO)C(O)C2O)c(=O)[nH]1` (stereo not given): the differentiation response is -23.2%.

`O=C(CCC(=O)NCCO)NCCO`: the differentiation response was -1.05%.

Regarding `Cc1cc(=O)[nH]c(=S)[nH]1`, the differentiation response is 0.82%. As to `CN(C)C(=O)Oc1cccc([N+](C)(C)C)c1`, the differentiation response was -0.06% and -15.2%. Consider `COc1cc(/C=C/C(=O)O)cc(S(=O)(=O)NCCCO)c1OC`, for which the differentiation response is -15.2%. Still for that read-out and setting: under `COC(=O)c1sccc1NC(=O)Nc1ccccc1F` stands 7.13%.

Regarding `CC1(C)C(=O)OC(/C=C\c2ccccc2)C(C)(C)C1=O` (stereo not given), the differentiation response was 4.86%.

`O=C(/C=C/c1ccc(F)cc1)NC(=S)N1CCCCC1c1cccnc1` (stereo not given): the differentiation response is -4.99%. With `COc1cc2c(cc1OC)C1(CCCC1)CNC2c1cccc([N+](=O)[O-])c1` (stereo not given), the differentiation response was -8.8%.

Consider `O=C(NCCO)c1ccc(Cl)c(Cl)c1`, for which the differentiation response was -10.4%. Consider `N#C/C(=C\c1ccc(O)c(O)c1)C(=O)NCCCc1ccccc1`, for which the differentiation response is 3.88%.

With `CSCC[C@H](NC(=O)OC(C)(C)C)C(=O)N1CCC(C(=O)N[C@@H](C)C(=O)O)CC1`, the differentiation response was 0.41%. Turning to `Cc1cc(-c2nn(-c3ccccc3F)cc2CN2CCCC(O)C2)c(C)s1` (stereo not given), the differentiation response is -13.9%. For the compound `COCCCNc1nc2c([nH]1)c(=O)[nH]c(=O)n2C`, the differentiation response was -5.97%. On the same count and under the same terms, to `CC(C)Oc1ccc2c(=O)c(-c3ccccc3)coc2c1` belongs -5.73%. As for `O=C(Nc1cccc(Oc2c(F)c(F)c(F)c(F)c2F)c1)N1C[C@@H]2C[C@@H](C1)c1cccc(=O)n1C2`, the differentiation response was 7.09%. With `CCCCC[C@H](O)/C=C/C1=C(CCCCCCC(=O)O)C(=O)CC1`, the differentiation response is -8.96%. For `CC(=O)OC[C@H]1O[C@@H](Sc2cccc3cccnc23)[C@H](OC(C)=O)[C@@H](OC(C)=O)[C@H]1OC(C)=O`, the differentiation response is -5.97%.

For `COc1cc(OC)cc(C(C)=O)c1`, the differentiation response is -6.96%.

`Nc1ccc2nc(Cc3ccccc3)[nH]c2c1`: the differentiation response is 15.6%.

Take `COc1ccc2c(c1)[N+](C)(C)C(C)(C)C=C2C`: the differentiation response is 12.9%. As for `COc1ccc(CCN(C)Cc2nc(Cc3ccc(OC)c(OC)c3)no2)cc1OC`, the differentiation response was 29.5%. Turning to `N=c1c[n+](N2CCOCC2)[n-]o1`, the differentiation response was 7.09%. As to `CCCc1cc(=O)[nH]c(=S)[nH]1`, the differentiation response is -1.65%.

`COC(=O)c1ccccc1NC(=O)c1ccc(COc2ccc3c(c2)CCC3)cc1`: the differentiation response was 1.22%.

As to `CC1(C)Cc2ccccc2-c2nc(-c3ccccc3)oc(=O)c21`, the differentiation response was -0.06%. Same read-out and setting: to `Cc1cc(=O)oc2c(CN(C)Cc3ccccc3)c(O)ccc12` belongs 0.24%; to `CC1=NN(c2ccccc2)C(=O)C1`, 2.74%. `CCOc1ccc2ccccc2c1C(=O)N[C@@H]1C(=O)N2[C@@H]1SC(C)(C)[C@@H]2C(=O)O`: the differentiation response was 11%. `O=C1CC2(CCCC2)CC(=O)N1CCCCN1CCN(c2ncccn2)CC1`: the differentiation response was 12%. Turning to `Cc1ccc(C2=NOC(=O)/C2=C\C=C\c2ccccc2)cc1`, the differentiation response was -4.57%.

As to `COc1ccc2c3c([nH]c2c1)C1(NCC3)C(=O)Nc2ccccc21` (stereo not given), the differentiation response is 10.4%. Still for that read-out and setting: to `CC1(C)S[C@@H]2[C@H](NC(=O)Cc3ccccc3)C(=O)N2[C@H]1C(=O)O` belongs 2.89%. For the compound `COc1cc2cc(C(=O)O)[nH]c2c(OC)c1OC`, the differentiation response is 8.06%. As for `Clc1cc(-c2ccc(/C=N/n3cnnc3)o2)ccc1Br`, the differentiation response is -4.57%.
